We go through ten compounds from PubChem BioAssay (EPA / NIEHS).

The structures appear in SMILES notation. The source made the active and inactive calls. Rule for the calls: active = hit-call score of the fitted dose curve at least 0.9, where 1 is the maximum; inactive = score below 0.9.

The assay is described as follows: CCTE_Mundy_HCI_Cortical_Synap_Neur_Matur_CellBodySpotCount: CCTE's Synaptogenesis and Neurite Maturation Assay in rat cortical cells for Cell Body Spot Count, Mundy Lab (AID 2284223). The method, then:
CCTE_Mundy_HCI_Cortical_Synap&Neurite_Matur is a multiplexed, cell-based-readout assay that uses rat primary cortical cells with measurements taken at 288.33 hours after chemical dosing in a microplate: 96-well plate.CCTE_Mundy_HCI_Cortical_Synap_Neur_Matur_CellBodySpotCount is one of eight components of the CCTE_Mundy_HCI_Cortical_Synap&Neurite_Matur assay. It measures synaptogenesis and neurite maturation related to number of cell body-associated synapses (synaptophysin puncta) per neuron using High Content Imaging of fluorescently labelled markers.[…] Using a type of morphology reporter, loss -of-signal activity can be used to understand developmental effects.
Cells are plated onto 96 well plates and allowed 2 hr for attachment to the substrate. At days in vitro (DIV) 5, Cytosine Arabinoside (AraC) is added to arrest glial cell growth. Chemicals are dosed and a media change is performed at DIV 7 of differentiation and is continued through DIV 12 when the experiment is terminated. Cells are fixed with […] and Hoechst Dye. Cells are stained using Millipore Mouse anti-MAP2MAB3418 (1:800) and Millipore Rabbit anti-Synaptophysinsc-1750 (1:250) primary antibodies and Alexa Fluor-488 goat anti-mouse and AlexaFluor-546 goat anti-rabbit secondary antibodies to label neuronal cell nuclei, synapses and neurites. A Cellomics ArrayScan VTi HCS Reader is used for automated image acquisition and analysis of neurite outgrowth.
With `CCN(CC)C(=O)c1cccc(C)c1`, the call was inactive.
Same read-out and setting: the result for `C#CCOC(=O)[C@@H](C)Oc1ccc(Oc2ncc(Cl)cc2F)cc1` reads “inactive”.
The same measure, in the same setting: the same measure for `S=C(S)NCCNC(=S)S.[Mn+2].[S-]C([S-])=NCCN=C([S-])[S-].[Zn+2]`: “inactive”; for `O=C(O)c1ccccc1`: “inactive”; for `CC1(C)C(C=C(Cl)Cl)C1C(=O)OCc1cccc(Oc2ccccc2)c1` (stereo not given): “inactive”.
Turning to `Cc1nn(C)c(Oc2ccccc2)c1C=NOCc1ccc(C(=O)OC(C)(C)C)cc1`, the AC50 was 4.03 nM (active).
As to `CC(C)(c1ccc(O)cc1)c1ccc(O)cc1`, the compound was called inactive.
Same read-out and setting: the result for `S=C([S-])NCCNC(=S)[S-].[Mn+2]` reads “inactive”; that for `CSC(=O)c1cccc2nnsc12`, “inactive”; that for `CCCN(CCC)C(=O)SCC`, “inactive”.

As usually defined, the AC50 is the concentration giving half of the maximal activity seen.
